# Results filed as inconclusive are left out. A number with no mark means an inactive call. The source made the active and inactive calls. Calls follow the shape of the dose curve; as a rule, active = well fitted curve in the direction sought with a large enough effect in the signal ratio in the repeat runs (not every such curve was filed as active); inconclusive = weak or mixed curves, or effect the other way; inactive = no such curve, though single readings can be large or run the other way; the % refers to the signal ratio.
# Molecular target: Estrogen receptor (Homo sapiens) (UniProt P03372)
# Sequence (P03372 whole entry, looked up): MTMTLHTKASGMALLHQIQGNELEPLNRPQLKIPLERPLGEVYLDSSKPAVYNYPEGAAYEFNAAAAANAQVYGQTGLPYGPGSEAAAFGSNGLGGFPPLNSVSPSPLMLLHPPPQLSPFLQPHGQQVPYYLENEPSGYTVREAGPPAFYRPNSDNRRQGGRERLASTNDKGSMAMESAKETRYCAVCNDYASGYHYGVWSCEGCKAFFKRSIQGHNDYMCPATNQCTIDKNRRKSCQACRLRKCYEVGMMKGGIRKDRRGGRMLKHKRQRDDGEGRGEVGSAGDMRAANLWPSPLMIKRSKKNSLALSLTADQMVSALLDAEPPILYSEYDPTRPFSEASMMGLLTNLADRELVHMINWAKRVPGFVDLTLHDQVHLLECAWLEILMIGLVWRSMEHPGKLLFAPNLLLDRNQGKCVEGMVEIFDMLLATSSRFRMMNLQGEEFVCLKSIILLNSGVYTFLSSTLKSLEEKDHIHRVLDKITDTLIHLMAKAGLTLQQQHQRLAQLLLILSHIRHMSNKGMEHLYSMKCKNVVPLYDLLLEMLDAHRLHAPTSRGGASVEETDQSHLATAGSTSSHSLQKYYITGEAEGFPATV
# Experiment: qHTS assay to identify small molecule antagonists of the estrogen receptor alpha (ER-alpha) signaling pathway (AID 743069)
# Settings: HEK293 ER-alpha-UAS-bla, beta-lactamase ratio, antagonist mode; series mostly up to 69.4 µM; activity, negative = inhibition: at the top concentration
# Description: National Center for Advancing Translational Sciences [NCATS]
# NIH Chemical Genomics Center [NCGC]
# U.S. Environmental Protection Agency [EPA]
# National Institutes of Environmental Health Sciences [NIEHS]
# National Toxicology Program [NTP]
# U.S. Food and Drug Administration [FDA]
# Estrogen receptor (ER), a nuclear hormone receptor, plays an important role in development, metabolic homeostasis and reproduction. Two subtypes of ER, ER-alpha and ER-beta have similar expression patterns with some uniqueness in both types. Endocrine disrupting chemicals (EDCs) and their interactions with steroid hormone receptors like ER causes disruption of normal endocrine function. To identify the compounds that inhibit ER signaling, an ER-alpha-UAS-bla GripTiteTM cell line (Invitrogen, Carlsbad, CA, USA) containing a beta-lactamase reporter gene under the control of an Upstream Activator Sequence (UAS) stably integrated into HEK293 cells was used to screen the Tox21 10K compound library.
# Tox21 Assay Protocol Summary:
# ER-alpha-bla cells were cultured in assay medium containing 2% charcoal stripped FBS overnight in the culture flasks before the assay was performed. The cells were dispensed at 5,000 cells/5 uL of assay medium per well into black wall/clear-bottom 1536-well plates using a Multidrop Combi (ThermoFisher Scientific, Waltham, MA) dispenser. After the assay plates were incubated at a 37C and 5% CO2 for 4 hr, 23 nL of compounds dissolved in DMSO, positive controls or DMSO only was transferred to the assay plate by a Pintool station (Kalypsys, San Diego, CA), followed by addition of 1 uL of 17beta-estradiol in assay medium using a Flying Reagent Dispenser (Aurora Discovery, San Diego, CA). The plates were incubated at 37C and 5% CO2 for 18 hr. Then 1 uL of LiveBLAzerTM B/G FRET substrate was added using a Flying Reagent Dispenser, the plates were incubated at room temperature for 2 hours, and fluorescence intensity was measured by an Envision plate reader (PerkinElmer, Shelton, CT).
# % is scaled to controls: 0 for no effect and ±100 for the full control effect.
SMILES,"activity, negative = inhibition",Potency
CCCCCCCCCCCCCCCCCCO,-0.495%,–
COCCOC[C@H](CC1(C(=O)NC2CCC(C(=O)O)CC2)CCCC1)C(=O)Oc1ccc2c(c1)CCC2 (stereo not given in full),3.83%,–
CCOC(=O)CCC(=O)OCC,10.6%,–
CCN[C@H]1C[C@H](C)S(=O)(=O)c2sc(S(N)(=O)=O)cc21,2.1%,–
CC(=O)O[C@@]12CO[C@@H]1C[C@H](O)[C@@]1(C)C(=O)[C@H](O)C3=C(C)[C@@H](OC(=O)[C@H](O)[C@@H](NC(=O)OC(C)(C)C)c4ccccc4)C[C@@](O)([C@@H](OC(=O)c4ccccc4)[C@H]21)C3(C)C,-18.2%,–
C=CCCCCCCCCC(=O)OCC,-31.1%,–
CC(COc1ccccc1)NN (stereo not given),-17.3%,–
CCN1C=CN(C)C1C (stereo not given),-4.93% [at 79.1 µM],–
COc1cc(C(=O)NCc2ccc(OCCN(C)C)cc2)cc(OC)c1OC,-12.8% [at 32.6 µM],–
O=C(O)c1cn(C2CC2)c2cc(N3CCNCC3)c(F)cc2c1=O,7.5% [at 32.6 µM],–
CCOC(=O)C1=NOC(c2ccccc2)(c2ccccc2)C1,5.36%,–
CC(=O)c1cnccn1,25.6% [at 79.1 µM],–
Cc1ccc(C(=O)Nc2ccc(S(=O)(=O)O)c3cc(S(=O)(=O)O)cc(S(=O)(=O)O)c23)cc1NC(=O)c1cccc(NC(=O)Nc2cccc(C(=O)Nc3cc(C(=O)Nc4ccc(S(=O)(=O)O)c5cc(S(=O)(=O)O)cc(S(=O)(=O)O)c45)ccc3C)c2)c1,-11.9%,–
CCOc1ccc2nc(S(N)(=O)=O)sc2c1,6.9%,–
CN(C)C(=O)Oc1ccc[n+](C)c1,9%,–
Cc1ccnc(NS(=O)(=O)c2ccc(N)cc2)n1,4.68% [at 32.6 µM],–
CCCOC(=O)CC,19.5%,–
C1CCC2(CCCCO2)OC1,12.9%,–
COc1ccc2cc1Oc1cc3c(cc1OC)CC[N+](C)(C)[C@H]3Cc1ccc(cc1)Oc1c(OC)c(OC)cc3c1[C@@H](C2)[N+](C)(C)CC3,6.3%,–
CC(C)=CCC/C(C)=C/C#N,24.1% [at 79.1 µM],–

SMILES,"activity, negative = inhibition",Potency
CCCCCCCCCCOc1cc2c(=O)c(C(=O)OCC)c[nH]c2cc1OCC,4.8%,–
CCNS(=O)(=O)c1ccc(C)cc1,-3.64% [at 79.1 µM],–
O=C(CO)[C@@H](O)[C@H](O)[C@@H](O)CO,-8.55%,–
CCOCC(C)O (stereo not given),17.6%,–
O=C(O)Cc1csc(-c2ccc(Cl)cc2)n1,3.59%,–
Cc1ccc(C(=O)c2ccccc2)cc1,18.3%,–
CC(=O)C1CCCCC1=O (stereo not given),-6.05%,–
CC1=CCC(O)(C(C)C)CC1 (stereo not given),40.9%,–
CC/C=C\CCOC(C)OCC (stereo not given),12.1%,–
O=C(O)c1cc(C(=O)O)cc(C(=O)O)c1,14.3% [at 79.1 µM],–
C=COCC1CCC(COC=C)CC1 (stereo not given),20.4%,–
CO[C@@]1(NC(=O)C(C(=O)O)c2ccc(O)cc2)C(=O)N2C(C(=O)O)=C(CSc3nnnn3C)CO[C@@H]21 (stereo not given in full),5.95% [at 32.6 µM],–
CN1CC(=O)N/C1=N/C(=O)Nc1cccc(Cl)c1,–,inactive
O=C(O)CC(C(=O)O)S(=O)(=O)O (stereo not given),8.9%,–
O=S(=O)(O)c1cccc(S(=O)(=O)O)c1,24.8%,–
C=CC(=O)OCCCl,-6.18% [at 79.1 µM],–
CCCCOC(=O)CCC(C)=O,11%,–
O=S(=O)(O)c1cc(O)c(O)c(S(=O)(=O)O)c1,-16%,–
CCCCc1ccc2c(n1)[C@@H](c1ccc(OC)cc1C[C@H](C)C(=O)O)[C@H](C(=O)O)[C@H]2c1ccc2c(c1)OCO2,3.81%,–
CC(=O)N1C[C@H](O)C[C@H]1C(=O)O,13.7%,–

# Source: PubChem BioAssay (Tox21)
